The record followed here is PubChem BioAssay (NCI).

Common to all, as to assay: NCI-60 one-dose screen, 48 h (100 = growth as untreated, 0 = no growth, -100 = all killed)
The subject of one assay is NCI-H23 lung. Conditions: 10 µM unless noted.
In another assay the test system is HOP-62 NSCLC. Conditions: 10 µM unless noted.
The next assay relates to NCI-H460 lung. The note with it: 10 µM unless noted.
Another assay has as its system A549/ATCC NSCLC. The note with it: 10 µM unless noted.
The next assay has as its system K-562 leukemia. Conditions: 10 µM unless noted.
Another assay deals with RXF 393 renal. The note with it: 10 µM unless noted.
Another assay relates to SF-295 CNS. Conditions: 10 µM unless noted.
For the next assay, the system named is UACC-257 melanoma. The note with it: 10 µM unless noted.
A further assay concerns U251 CNS. Conditions: 10 µM unless noted.
The next assay concerns LOX IMVI melanoma. Conditions: 10 µM unless noted.
For a further assay, the system named is SK-MEL-28 melanoma. The note with it: 10 µM unless noted.
The test system of a further assay is SK-MEL-2 melanoma. The note with it: 10 µM unless noted.
Another assay concerns UO-31 renal. Conditions: 10 µM unless noted.
A further assay deals with TK-10 renal. Conditions: 10 µM unless noted.
The subject of another assay is A498 renal. The note with it: 10 µM unless noted.
The test system of the next assay is HL-60(TB) leukemia. The note with it: 10 µM unless noted.
A further assay concerns SR leukemia. Conditions: 10 µM.
The test system of the next assay is OVCAR-4 ovarian. Conditions: 10 µM unless noted.
The subject of another assay is BT-549 breast. Conditions: 10 µM.
The subject of a further assay is HCC-2998 colon. Conditions: 10 µM unless noted.

SMILES strings stand for the structures. The panel holds about 83,000 compounds, 20% with a hit somewhere; the sample as a whole holds those more often.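 96-well plates, one dose, 48 hours. Percent growth reported; active if below 10.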 A number with no mark means an inactive call. Activity calls are given as the source filed them.

With `OB([O][Hg][c]1ccccc1)[O][Hg][c]1ccccc1`, the growth in the assay on NCI-H23 lung was -56.2% (active); in the assay on HOP-62 NSCLC it was -90.3% (active); with NCI-H460 lung, -21.4% (active); in the assay on A549/ATCC NSCLC, 24%; in the assay with K-562 leukemia, -32.5% (active); in the assay on RXF 393 renal it was -94.3% (active). For the same compound, the growth in the assay with SF-295 CNS is -32.1% (active); in the assay with UACC-257 melanoma it was -98.3% (active); with U251 CNS, -82.4% (active); with LOX IMVI melanoma, -29.2% (active); in the assay with SK-MEL-28 melanoma it was -83.2% (active); in the assay with SK-MEL-2 melanoma it was -74.9% (active). Also, the growth in the assay with UO-31 renal is -94.1% (active); with TK-10 renal it was -94.5% (active); in the assay with A498 renal, -31.2% (active); with HL-60(TB) leukemia, -53.3% (active); with SR leukemia it was -15.2% (active); with OVCAR-4 ovarian, 7.38% (active). Besides, the growth is -91.5% (active) in the assay on BT-549 breast and -45.5% (active) in the assay with HCC-2998 colon.
Consider `O=C1c2ccccc2C(=O)N1[N+](=O)[O-]`, for which the growth in the assay on NCI-H23 lung is 95.3%; in the assay with NCI-H460 lung, 102%; in the assay with A549/ATCC NSCLC it was 95.4%; with K-562 leukemia it was 105%; in the assay with RXF 393 renal it was 103%; in the assay with SF-295 CNS it was 103%. The growth is 101% in the assay on UACC-257 melanoma; 93.2% with U251 CNS; 91.6% in the assay with LOX IMVI melanoma; 104% with SK-MEL-2 melanoma; 85.9% with UO-31 renal; 93.2% with TK-10 renal. For the same compound, the growth was 93.6% in the assay on A498 renal; 113% with HL-60(TB) leukemia; 95.4% in the assay on SR leukemia; 109% in the assay on OVCAR-4 ovarian; 110% in the assay on BT-549 breast; 87.2% with HCC-2998 colon.
For `O=C1NC(=O)C(O)(C2(O)C(=O)NC(=O)NC2=O)C(=O)N1`, the growth was 103% in the assay with NCI-H23 lung; 97.6% in the assay on HOP-62 NSCLC; 100% in the assay with NCI-H460 lung; 87.9% in the assay with K-562 leukemia; 133% with SF-295 CNS; 99.9% in the assay with U251 CNS. In addition, the growth in the assay with LOX IMVI melanoma was 91.9%; in the assay with SK-MEL-28 melanoma, 109%; in the assay with SK-MEL-2 melanoma, 77.5%; in the assay on UO-31 renal, 86.1%; with TK-10 renal, 118%; with A498 renal, 89.1%. Further, the growth in the assay on HL-60(TB) leukemia is 85.9%; in the assay with SR leukemia, 95.1%; with OVCAR-4 ovarian it was 108%; with HCC-2998 colon it was -55.7% (active).
For the compound `C=CC(O)CN1CC1CC` (configuration not stated), the growth is 99% in the assay on NCI-H23 lung; 101% with HOP-62 NSCLC; 100% with NCI-H460 lung; 92.8% in the assay with A549/ATCC NSCLC; 101% in the assay on K-562 leukemia; 115% in the assay with RXF 393 renal. In addition, the growth in the assay on SF-295 CNS is 102%; in the assay on UACC-257 melanoma, 88.6%; in the assay with U251 CNS, 93.8%; in the assay with LOX IMVI melanoma it was 92.6%; in the assay with SK-MEL-28 melanoma, 105%; in the assay with UO-31 renal, 86.3%. For the same compound, the growth is 89.5% with A498 renal; 101% with HL-60(TB) leukemia; 89.9% with SR leukemia; 112% with OVCAR-4 ovarian; 93.5% in the assay on BT-549 breast; 96.2% in the assay with HCC-2998 colon.
`CC1CC=CCC12C(=O)NC(=S)NC2=O` (configuration not stated): the growth with NCI-H23 lung was 113%; with NCI-H460 lung, 106%; in the assay on A549/ATCC NSCLC it was 91.2%; in the assay with K-562 leukemia, 94.2%; with RXF 393 renal it was 106%; in the assay with SF-295 CNS it was 99%. The growth in the assay on UACC-257 melanoma is 114%; in the assay with U251 CNS, 94.9%; in the assay with LOX IMVI melanoma it was 106%; with SK-MEL-28 melanoma, 101%; in the assay on SK-MEL-2 melanoma, 131%; in the assay with UO-31 renal, 92.9%. The growth in the assay on TK-10 renal is 103%; in the assay on A498 renal, 72.9%; in the assay with HL-60(TB) leukemia, 136%; with OVCAR-4 ovarian, 105%; with BT-549 breast, 110%; with HCC-2998 colon, 116%.
For `CCC(/C=C(C)/C=C/C(=O)c1c(O)c(-c2ccc(O)cc2)c[nH]c1=O)CO` (configuration not stated), the growth in the assay on NCI-H23 lung is 98.4%; in the assay on HOP-62 NSCLC, 98%; with NCI-H460 lung, 93.4%; in the assay with A549/ATCC NSCLC, 90.2%; in the assay on K-562 leukemia, 7.07% (active); in the assay with RXF 393 renal, 104%. For the same compound, the growth with SF-295 CNS is 81.1%; with UACC-257 melanoma it was 92.4%; with U251 CNS, 67.6%; with LOX IMVI melanoma it was 87.2%; in the assay with SK-MEL-28 melanoma it was 105%; in the assay with SK-MEL-2 melanoma, 88.7%. Further, the growth is 67.9% in the assay with UO-31 renal; 130% in the assay on TK-10 renal; 70.9% in the assay on A498 renal; 4.76% (active) in the assay on HL-60(TB) leukemia; 19.9% with SR leukemia; 78.8% in the assay on BT-549 breast. Also, in the assay with HCC-2998 colon, the growth is 106%.
In the case of `CCC1CN1P(=O)(OCCOC)N1CC1CC` (configuration not stated), the growth is 114% in the assay on NCI-H23 lung; 111% in the assay on HOP-62 NSCLC; 111% with NCI-H460 lung; 101% in the assay on A549/ATCC NSCLC; 109% in the assay on K-562 leukemia; 110% with RXF 393 renal. Besides, the growth in the assay on UACC-257 melanoma is 96.7%; with U251 CNS, 102%; in the assay with LOX IMVI melanoma, 105%; in the assay on SK-MEL-28 melanoma, 107%; in the assay on SK-MEL-2 melanoma, 126%; in the assay with UO-31 renal it was 88.6%. The growth was 123% in the assay on TK-10 renal; 119% with A498 renal; 119% in the assay on HL-60(TB) leukemia; 93.8% with SR leukemia; 109% in the assay with OVCAR-4 ovarian; 106% in the assay on BT-549 breast. In addition, in the assay on HCC-2998 colon, the growth is 104%.
For `Cc1cc(N(CCCl)CCCl)ccc1C=Nc1ccc2ccccc2c1`, the growth with NCI-H23 lung was 60.8%; in the assay on HOP-62 NSCLC, 42.7%; in the assay with NCI-H460 lung, 26%; in the assay with A549/ATCC NSCLC it was 69.8%; in the assay with K-562 leukemia, 80.7%; with RXF 393 renal, 71.5%. Also, the growth was 37.8% with UACC-257 melanoma; 63% with U251 CNS; 82.8% with LOX IMVI melanoma; 102% in the assay on SK-MEL-28 melanoma; 145% with SK-MEL-2 melanoma; 50.8% with UO-31 renal. Also, the growth with TK-10 renal is 73%; in the assay with A498 renal, -77.9% (active); in the assay on HL-60(TB) leukemia, 46%; with SR leukemia it was 46.2%; in the assay on OVCAR-4 ovarian, 83.5%; in the assay with BT-549 breast it was 86.1%. Also, in the assay on HCC-2998 colon, the growth is 94.5%.
